NPR1 antag: human Npr1 receptor antagonism; HEK293 hNpr1 GloSensor cGMP, ANP-stimulated luminescence; Potency, µM (titrated, usually from 46.3 µM), without a hit: top-dose activity change, negative = inhibition, most hits filed as inhibitors; 1.6% of 76,000 active; calls by dose curve; also: % is scaled to controls: 0 for no effect and ±100 for the full control effect; nearly all actives have a fitted effect of over 60% in size
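HEK293 cells stably expressing human Npr1 and cGMP GloSensor pGS-40F, loaded 2 h with 2% GloSensor reagent, given compound 30 min at room temperature. Luminescence read before and 20 min after 0.1 nM hNppA.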
HEK293 tox: cytotoxic compounds in HEK 293 cells. HEK 293 viability, ATP luminescence (CellTiter-Glo), 48-72 h. Potency, µM (highest dose often 115 µM), inactives show at the highest dose activity change, negative = cytotoxicity, actives largely listed as inhibitors. 6.6% of 94,000 active. AID 1345083; also: % is scaled to controls: 0 for no effect and ±100 for the full control effect; nearly all actives have a fitted effect of over 60% in size
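Read-out: CellTiter-Glo ATP luminescence. Cells: HEK 293, 250 cells/well. Exposure: 48 or 72 hr, 37 degree Celsius.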
3T3 cytotox: cytotoxic compounds in NIH 3T3 cells. Potency, µM (top dose mostly 96.7 µM), without a hit: at the highest dose activity change, negative = cytotoxicity, hits mostly inhibitors. AID 1345082. 4.3% of 94,000 active. NIH 3T3 viability, CellTiter-Glo ATP luminescence, 48-72 h; also: % is scaled to controls: 0 for no effect and ±100 for the full control effect; nearly all actives have a fitted effect of over 55% in size
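ATP-dependent luminescence (CellTiter-Glo) served as the viability signal for NIH 3T3 cells treated with compound for 48 or 72 hr at 37 °C.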
FLuc inh-1: Photinus pyralis luciferase inhibition; purified P. pyralis luciferase, luminescence, biochemical; Potency, µM (titrated, usually from 115 µM), most hits filed as inhibitors; 2.5% of 76,000 active; also: % is scaled to controls: 0 for no effect and ±100 for the full control effect; nearly all actives have a fitted effect of over 65% in size
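Purified P. pyralis luciferase (10nM final) in 50mM Tris acetate pH 7.5, 10mM Mg acetate, 0.01% Tween-20, 0.05% BSA with 10uM D-luciferin and 10uM ATP. Compounds titrated qHTS. Luminescence imaged on CCD.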
FLuc SDR -ATP: firefly luciferase binding stabilization, ATP absent; shares compounds with FLuc inh-1; Purified FLuc-C-HiBiT, Nano-Glo HiBiT luminescence, no ATP; Potency, µM (series often up to 32.7 µM), for the others: top-dose activation (signal gain), usual class: activators; 7.8% of 1,300 active; also: nearly all actives have a fitted effect of over 55% in size
FLuc SDR ATP: binders stabilizing firefly luciferase, plus ATP; purified FLuc-C-HiBiT + ATP, HiBiT complementation luminescence; AID 1963319; shares compounds with FLuc inh-1; Potency, µM (top dose mostly 32.7 µM), inactives show at the top dose activation (gain of signal), usual class: activators; 8.7% of 1,300 active;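 also: signal reports ligand binding via conformational change of the enzyme rather than luciferase catalysis; % of control where 0% means no effect; nearly all actives have a fitted effect of over 55% in size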
FLuc inh-2: blocks firefly luciferase enzymatic activity | shares compounds with FLuc inh-1 | purified FLuc-C-HiBiT enzyme, luciferin luminescence | Potency, µM (highest dose often 32.7 µM), inactives show at the top dose activity change, negative = inhibition, most hits filed as inhibitors | 42% of 1,300 active | AID 1963320; also: % is scaled to controls: 0 for no effect and ±100 for the full control effect; nearly all actives have a fitted effect of over 70% in size
An asterisk follows results filed as active; [ ] = another dose, or the depositor's remark. A selection: hits, their analogues and other compounds. The true share with any hit is near 11%. Unless noted, calls follow the shape of the dose curve; as a rule, active = well fitted curve in the direction sought with a large enough effect; inconclusive = small, poorly fitted or top-dose-only effect, or another doubt; inactive = no such curve, though single readings can be large; an effect the other way counts as inactive or inconclusive. Potency is read from the fitted curve at half-maximal effect.

`Fc1ccc(Nc2nc(-c3ccccc3)no2)cc1` gave NPR1 antag inconclusive, HEK293 tox inconclusive, 3T3 cytotox inconclusive, FLuc inh-1 3.2µM*, FLuc SDR -ATP 22%, FLuc SDR ATP 18% and FLuc inh-2 6.2µM*.
`Cc1ccc(-c2cc3c(=O)n(CCNC(=O)c4cccnc4)ccn3n2)c(C)c1` gave NPR1 antag 5%, HEK293 tox inconclusive, 3T3 cytotox inconclusive, FLuc inh-1 8.9µM*, FLuc SDR -ATP 30%, FLuc SDR ATP inconclusive and FLuc inh-2 inconclusive.
COc1ccc(C(=O)NCCn2ccn3nc(-c4ccc(C)cc4C)cc3c2=O)cc1F was read as NPR1 antag inconclusive, HEK293 tox inconclusive, 3T3 cytotox inconclusive, FLuc inh-1 1.3µM*, FLuc SDR -ATP 32%, FLuc SDR ATP inconclusive and FLuc inh-2 3.5µM*.
COc1ccc(CCNC(=O)c2ccc3nc(-c4ccccn4)oc3c2)cc1 was read as HEK293 tox inconclusive and 3T3 cytotox -16%.
For COc1ccc(C(=O)Nc2ccc3n(c2=O)C[C@H]2C[C@@H]3CN(C(=O)CCCC(=O)O)C2)cc1 the results were NPR1 antag 4%, HEK293 tox 3%, 3T3 cytotox 1%, FLuc inh-1 13µM*, FLuc SDR -ATP inconclusive, FLuc SDR ATP 19% and FLuc inh-2 inconclusive.
COc1ccc(CCC(=O)N2CCC3(CC2)CC(CC(=O)N2CCOCC2)CCO3)cc1 (stereo not drawn) was read as HEK293 tox inactive and 3T3 cytotox -11%.
Screening C[C@@H]1C(=O)O[C@H]2[C@H]1CC[C@@]1(C)Cc3sc(NC(=O)NC4CCCCC4)nc3[C@@H](C)[C@H]21 returned NPR1 antag -12%[70.6 µM], HEK293 tox inconclusive, 3T3 cytotox -25%[138 µM] and FLuc inh-1 inconclusive.
Cc1ccc(OCC(=O)Nc2cccc(-c3nc4ccccc4s3)c2)cc1 was read as FLuc SDR -ATP 14%, FLuc SDR ATP 13% and FLuc inh-2 9.9µM*.
For O=C(NCc1ccccn1)C1Cn2cccc2C(=O)N1Cc1ccccc1 (stereo not drawn) the results were NPR1 antag -11%, HEK293 tox inactive, 3T3 cytotox 2% and FLuc inh-1 inactive.
Screening O=C(NCCOc1ccccc1)c1cnc2n1CCN(Cc1ccc(F)cc1)CC2 returned NPR1 antag -18%[70.6 µM], HEK293 tox inconclusive, 3T3 cytotox inconclusive and FLuc inh-1 inactive.
O=C(Nc1cccc(F)c1)Nc1ccc2n(c1=O)C[C@H]1C[C@@H]2CN(C(=O)c2ccc(F)cc2)C1 was read as NPR1 antag -22%, HEK293 tox 40µM*, 3T3 cytotox inconclusive, FLuc inh-1 10µM*, FLuc SDR -ATP 14%, FLuc SDR ATP 10% and FLuc inh-2 inconclusive.
For Cc1ccc(-c2cc3c(=O)n(CCNC(=O)Cc4ccsc4)ccn3n2)c(C)c1 the results were NPR1 antag 0%, HEK293 tox inconclusive, 3T3 cytotox inconclusive, FLuc inh-1 8.9µM*, FLuc SDR -ATP inconclusive, FLuc SDR ATP inconclusive and FLuc inh-2 6.2µM*.
CC(=O)Nc1cccc(C(=O)NCCn2ccn3nc(-c4ccc(C)cc4C)cc3c2=O)c1 was read as NPR1 antag -19%, HEK293 tox 40µM*, 3T3 cytotox inconclusive, FLuc inh-1 5µM*, FLuc SDR -ATP 31%, FLuc SDR ATP inconclusive and FLuc inh-2 9.9µM*.
For COc1ccc2cc(C3CN(C(=O)CNC(=O)C(C)C)CCO3)ccc2c1 (stereo not drawn) the results were NPR1 antag 4%, HEK293 tox -25%, 3T3 cytotox -19%, FLuc inh-1 8.9µM*, FLuc SDR -ATP inconclusive, FLuc SDR ATP inconclusive and FLuc inh-2 inconclusive.
CN1CCN(c2ccc(-c3cc4c(ccn4C)c(C(=O)NCCN4CCNC4=O)n3)cc2)CC1 was read as NPR1 antag 6%, HEK293 tox inconclusive, 3T3 cytotox inconclusive, FLuc inh-1 4.5µM*, FLuc SDR -ATP 25%, FLuc SDR ATP 16% and FLuc inh-2 inconclusive.
CCOc1ccc(Nc2nc(-c3ccccc3)no2)cc1 was read as NPR1 antag 10µM*, HEK293 tox -73%, 3T3 cytotox 18µM*, FLuc inh-1 0.79µM*, FLuc SDR -ATP 16%, FLuc SDR ATP 17% and FLuc inh-2 5µM*.
For CCN1CCN(C(=O)c2nc3sccn3c2-c2ccc(OC)cc2)CC1 the results were HEK293 tox 3% and 3T3 cytotox -3%.
Cc1ccc(-c2nc(CC(=O)Nc3ccc4c(c3)C(=O)N3CCC[C@H]3C(=O)N4)cs2)cc1 was read as NPR1 antag 1%, HEK293 tox inconclusive, 3T3 cytotox inconclusive and FLuc inh-1 inconclusive.
COc1ccc(-c2cc(N3CCCC(NC(=O)c4ccncc4)C3)n[nH]2)cc1 (stereo not drawn) was read as NPR1 antag -4%, HEK293 tox inconclusive, 3T3 cytotox 4%, FLuc inh-1 13µM*, FLuc SDR -ATP 24%, FLuc SDR ATP 17% and FLuc inh-2 inconclusive.
Screening Cc1ccc(-c2nc(C)c(CCNC(=O)c3cccs3)s2)cc1 returned FLuc SDR -ATP 12%, FLuc SDR ATP 9% and FLuc inh-2 inconclusive.
CC(=O)N1CC2(CCCCN2Cc2cccc(C(N)=O)c2)Cc2ccccc21 (stereo not drawn) was read as HEK293 tox -31% and 3T3 cytotox -22%.
CSc1ccc(CNC(=O)C2CCN(C(=O)c3ncn4c3COC(c3ccccc3)C4)CC2)cc1 (stereo not drawn) was read as NPR1 antag -19%, HEK293 tox 9%, 3T3 cytotox inactive, FLuc inh-1 13µM*, FLuc SDR -ATP 16%, FLuc SDR ATP inconclusive and FLuc inh-2 inconclusive.
`Cc1cnc(CCNC(=O)c2cccs2)n1Cc1ccc(F)cc1` gave HEK293 tox -2% and 3T3 cytotox -17%.
For CN1Cc2ccc(NCc3ccccc3)nc2C(C)(C(=O)NCc2ccc3c(c2)OCO3)C1 (stereo not drawn) the results were NPR1 antag -28%, HEK293 tox inconclusive, 3T3 cytotox inconclusive and FLuc inh-1 inactive.
Screening Cc1csc(NC(=O)c2ccc3c(c2)OCC(=O)N(C)C3)n1 returned HEK293 tox -16%[172 µM], 3T3 cytotox inconclusive, FLuc inh-1 5µM*, FLuc SDR -ATP 24%[49.3 µM], FLuc SDR ATP inconclusive and FLuc inh-2 inconclusive.
`COc1ccc(-c2ccc(C(=O)N3CCC(NC(=O)c4ccccc4Cl)C3)cc2)nn1` (stereo not drawn) gave HEK293 tox -21% and 3T3 cytotox -24%.
For N#Cc1ccccc1CN1C(=O)NC(c2cccnc2)(C2CCNCC2)C1=O (stereo not drawn) the results were NPR1 antag 5%, HEK293 tox -12%, 3T3 cytotox 0% and FLuc inh-1 inactive.
